An excerpt weighted towards active compounds, which were near 1.3% of everything screened.
NCOA1 inh = human NCOA1 inhibition. 0.12% of 360,000 active. inhibition, % at 3.6 µM. HEK293 GAL4-SRC1 luciferase reporter, luminescence;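 active = inhibition above the campaign mean plus 3 SD, with each screening campaign given its own cutoff, cut at about 60% in these data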
COUP-TFII inh = blocks human COUP-TFII nuclear receptor; HEK293T NGFI-A luciferase reporter, luminescence; inhibition, % at 8.6 µM; 0.7% of 370,000 active; P24468;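 active = inhibition above a per-plate cutoff, mean inhibition of test wells between control levels plus 3 SD, cut at about 38% in these data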;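 also: cells cotransfected with COUP-TFII expression vector driving the NGFI-A reporter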
NCOA3 inh = inhibitors of human steroid receptor coactivator 3 (SRC3); 0.17% of 360,000 active; inhibition, % at 3.6 µM; Q9Y6Q9; HEK293 GAL4-SRC3 luciferase reporter, luminescence;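 active = inhibition above a per-campaign cutoff, the mean of all compounds plus 3 SD, cut at about 60% in these data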;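 also: higher means less SRC3-driven luciferase light from the GAL4 reporter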
NR5A2 inv ag = NR5A2 inverse agonism in reporter assay | AID 602396 | 0.13% of 360,000 active | inhibition, % at 3.6 µM | HEK293T StAR-luciferase reporter, LRH-1 transfected, 24 h | O00482;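 active = inhibition above the mean inhibition of all tested compounds plus 3 SD, cut at about 73% in these data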
SRC2 inh = inhibits human steroid receptor coactivator 2; 0.17% of 370,000 active; inhibition, % at 9 µM; Q15596; HEK293 GAL4-SRC2 luciferase reporter, luminescence;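 active = inhibition above the mean inhibition of all tested compounds plus 3 SD, set per campaign, cut at about 52% in these data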
Gli-Sufu block = blocks Gli-Sufu signaling in a luciferase reporter. Sufu-KO-LIGHT fibroblasts, Gli luciferase reporter luminescence. 0.74% of 340,000 active. inhibition, % at 5 µM;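 active = inhibition above about 55%, limit read from the data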
Gli-Sufu confirm = Gli-SUFU antagonism confirmation, single concentration | shares compounds with Gli-Sufu block | Sufu-KO-LIGHT cells, Gli luciferase reporter, luminescence | inhibition, % at 5 µM | 40% of 2,500 active | AID 602428;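 active = mean inhibition at 5 µM reaching about 45%, limit read from the data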
Gli cytotox = cytotoxicity counter-screen for Gli-SUFU antagonists; shares compounds with Gli-Sufu block; Sufu-KO-LIGHT cells cytotoxicity, ATP luminescence; cytotoxicity, % at 5 µM; 32% of 2,500 active; AID 651994;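 active = mean cytotoxicity at 5 µM above about 25%, limit read from the data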;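 also: cells exposed to compound overnight for roughly 16 to 18 hours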
Wnt3a counter = Wnt3a reporter inhibition counter-screen; shares compounds with Gli-Sufu block; Wnt-LIGHT cells, Wnt3a-driven luciferase reporter, luminescence; inhibition, % at 6.25 µM; 20% of 2,500 active; AID 651995;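 active = mean inhibition above about 25%, limit read from the data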
Gal4-VP16 ctr = inhibits VP16 reporter, flagging COUP-TFII antagonist hits. HEK293 Gal4-VP16 luciferase reporter, luminescence. shares compounds with COUP-TFII inh. 25% of 2,500 active. inhibition, % at 8.5 µM; in the data active = inhibition above about 13%
COUP-TFII conf = COUP-TFII (NR2F2) inhibition, confirmation assay | shares compounds with COUP-TFII inh | HEK293 NGFI-A luciferase reporter, luminescence | inhibition, % at 8.5 µM | 45% of 2,500 active;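 active = mean inhibition over three repeats above a set limit taken from the earlier primary screen, cut at about 38% in these data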
Numbers stand for hits; – = inactive; · = no result given.

SMILES	NCOA1 inh	COUP-TFII inh	NCOA3 inh	NR5A2 inv ag	SRC2 inh	Gli-Sufu block	Gli-Sufu confirm	Gli cytotox	Wnt3a counter	others
CN(C)S(=O)(=O)c1ccc(S(=O)(=O)N2CCCC(C(=O)NC3CCCC3)C2)cc1 (centres undefined)	–	–	–	–	–	70	–	33	–
CCN(CC)S(=O)(=O)c1ccc(Oc2ccccc2OC)cc1	–	–	–	–	–	–	·	·	·
Cc1ccc(S(=O)(=O)N2CCN(c3ncnc4sccc34)CC2)cc1	–	50	–	–	–	63	58	34	–	Gal4-VP16 ctr=–;COUP-TFII conf=–
CCOc1cccc(-c2nn3c(-c4cccc(C)c4)nnc3s2)c1	·	–	·	·	–	·	·	·	·
CCCCNC(=O)NS(=O)(=O)c1ccc(NC(=O)CSc2nnc(-c3ccc(Cl)cc3)n2N)cc1	·	–	·	·	–	·	·	·	·
C=COC(=O)NC1CCc2cc(OC)c(OC)c(OC)c2-c2ccc(SC)c(=O)cc21 (centres undefined)	–	–	–	–	–	66	64	63	40
CN(CC(=O)Nc1ccc(Cl)cc1)CC(=O)Nc1cccc(Br)c1	–	–	–	–	–	55	–	–	–
Cc1ccc(S(=O)(=O)N(CC(O)CN2CCCCC2)c2ccccc2)cc1 (centres undefined)	–	–	–	–	–	58	–	–	–
COc1ccc(NC(=S)N2CCC(Cc3ccccc3)CC2)cc1	–	–	–	–	–	62	–	–	–
CCOC(=O)N/N=C/c1c(C)nn(-c2ccccc2Cl)c1Cl	–	–	–	–	–	–	·	·	·
Cn1c(=O)c2[nH]c(CCCCCCCCc3nc4ccccc4[nH]3)nc2n(C)c1=O	–	69	–	–	–	57	66	28	–	Gal4-VP16 ctr=–;COUP-TFII conf=58
CCCCCCCCCCCCCCCC[n+]1ccc(C(N)=O)cc1	–	–	–	–	–	–	·	·	·
CC(C)Cc1ccc(C(C)C(=O)Nc2cccnc2)cc1 (centres undefined)	–	46.1	–	–	–	65.7	–	–	–	Gal4-VP16 ctr=–;COUP-TFII conf=41.4
COc1ccc(CC2(CO)CCN(CC3=Cc4cc(Cl)ccc4OC3)CC2)cc1	–	63.7	–	–	–	57.4	59.7	–	–	Gal4-VP16 ctr=–;COUP-TFII conf=45.4
CCOc1ccc(S(=O)(=O)NCc2ccncc2)cc1NC(=O)c1ccccc1	–	59.0	–	–	–	62.5	66.0	27.6	–	Gal4-VP16 ctr=–;COUP-TFII conf=54.5
Cc1ccc(-c2cc(C(=O)NN=Cc3ccc(N(C)C)cc3)[nH]n2)cc1C	·	–	·	·	–	·	·	·	·
N#CCC[C@@H]1CC[C@]2(CCCN(C(=O)c3ccco3)C2)O1	·	–	·	·	–	·	·	·	·
CCNc1nc2c(c(=O)n(C)c(=O)n2C)n1Cc1ccc(Cl)cc1	–	52.9	–	–	–	70.7	61.5	31.5	40.5	Gal4-VP16 ctr=–;COUP-TFII conf=–
O=C(Cn1cnc2ccccc21)Nc1ccc(SC(F)F)cc1	–	70	–	–	–	65	57	37	–	Gal4-VP16 ctr=–;COUP-TFII conf=46
O=C(COc1ccccc1[N+](=O)[O-])N1CCC(Cc2ccccc2)CC1	–	–	–	–	–	–	·	·	·
Cc1sc2ncnc(NCC(O)c3ccc([N+](=O)[O-])cc3)c2c1C (centres undefined)	–	63	–	–	–	68	71	30	–	Gal4-VP16 ctr=–;COUP-TFII conf=50
CC1CC(C)CN(CCCNC(=O)c2ccc(CS(=O)(=O)Cc3cccc(Cl)c3)o2)C1 (centres undefined)	–	–	–	–	–	–	–	–	–
CCOC(=O)CC[C@@]1(C(=O)OCC)C[C@@H](CC(=O)NCc2ccc(OC)c(OC)c2)C(=O)N2CCCC=C21	·	–	·	·	–	·	·	·	·
Cn1cccc1C(=O)N1CCN(S(=O)(=O)c2cccc3ccccc23)CC1	·	–	·	·	–	·	·	·	·
CC(=O)/C=C1/C(=O)Nc2ccccc21	–	–	–	–	–	–	·	·	·
SMILES	NCOA1 inh	COUP-TFII inh	NCOA3 inh	NR5A2 inv ag	SRC2 inh	Gli-Sufu block	Gli-Sufu confirm	Gli cytotox	Wnt3a counter	others
O=C(NCCN1CCC(Cc2ccccc2)CC1)C1CCCN(S(=O)(=O)c2ccc(Cl)s2)C1 (centres undefined)	·	–	·	·	–	·	·	·	·
CCn1c(COc2ccc(C)cc2)nnc1SCC(=O)Nc1ccc(Oc2ccccc2)cc1	·	–	·	·	–	·	·	·	·
O=C(NCC1CCN(C(=O)C(=O)c2cc3ccccc3o2)CC1)c1ccc2c(c1)OCC2	·	–	·	·	–	·	·	·	·
CCCC[C@H]1C2CC(OC(=O)Nc3cccc(C#N)c3)C(C2)[C@H]2CCCCN21 (some centres undefined)	·	–	·	·	–	·	·	·	·
c1ccc(-c2cn(-c3ccccc3)c3[n+]2CCCS3)cc1	–	–	–	–	–	68	69	33	33
CC1CCN(c2nc(-c3ccccc3O)nc3ccccc23)CC1	–	–	–	–	–	–	·	·	·
Cc1ccc(C#CC[N+]2(CC#Cc3ccc(C)cc3)CCCCC2)cc1	–	45	–	–	–	88	89	39	–	Gal4-VP16 ctr=13;COUP-TFII conf=–
COC(=O)CN1C(=O)COc2ccc(S(=O)(=O)N3CCOCC3)cc21	–	–	–	–	–	–	·	·	·
COc1ccc([C@H]2CC(=O)C=C(c3ccnc4ccc(Cl)cc34)C2)cc1	–	68.9	–	–	–	74.2	68.3	–	38.0	Gal4-VP16 ctr=–;COUP-TFII conf=64.9
CN(C(=O)COc1ccccc1C(=O)NCCOc1ccccc1)c1ccccc1	–	56	77	–	–	69	66	43	–	Gal4-VP16 ctr=–;COUP-TFII conf=–
N#C/C(=C\c1ccc(Sc2nc3ccccc3[nH]2)o1)c1ccccc1	–	–	–	–	–	–	·	·	·
Cc1csc(N(C(=O)c2cccc(S(=O)(=O)N(C)C)c2)c2ccccc2)n1	–	–	–	–	–	57	–	–	–
CCN(CCc1ccccc1)c1ccc2c(c1)C1CC2CCN1C(=O)OCc1ccccc1 (centres undefined)	–	–	–	–	–	–	·	·	·
O=C(NC1CCN(Cc2ccccc2)CC1)c1ccc(S(=O)(=O)NCc2ccco2)cc1	–	48	–	–	–	–	–	–	–	Gal4-VP16 ctr=–;COUP-TFII conf=–
CS(=O)(=O)N(CC(=O)N1CCOCC1)c1ccc(Cl)cc1	–	–	–	–	–	56	–	–	–

Screens deposited in PubChem by several laboratories.
